Results published in PubChem BioAssay AID2316 (Broad Institute, 2010).
Hit rate of the full screen: of about 29,000 compounds, fewer than 10 were called active. These entries were drawn from the full list. Unmarked numbers belong to inactive results. The rule behind the calls is not given here.

experiment: reversal of PD-1 mediated T-cell inhibition, primary screen, luminescence, primary human CD4 T cells, PD-L1 beads (AID 2316); details: CellTiter-Glo 96 h, stronger effect = higher value;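 note: 0% = median vehicle wells and 100% = positive control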

Structure (SMILES)	activation
C[C@@H]1CCCCO[C@@H](CN(C)C(=O)CCCN(C)C)[C@@H](C)CN([C@H](C)CO)C(=O)c2cc(NC(=O)Nc3ccc(F)cc3)ccc2O1	0.492%
C[C@@H]1CCCCO[C@@H](CN(C)S(=O)(=O)c2cccs2)[C@@H](C)CN([C@H](C)CO)C(=O)c2cc(NC(=O)Nc3ccc4c(c3)OCO4)ccc2O1	-0.659%
C[C@H](CO)N1C[C@H](C)[C@@H](CN(C)Cc2ccccc2)Oc2c(NC(=O)C3CCOCC3)cccc2C1=O	-1.74%
COC(=O)c1scc(S(=O)(=O)C(C)(C)C)c1-n1cccc1	-0.136%
COc1cc(/C=C/C(=O)O[C@@H]2O[C@H](CO[C@@H]3O[C@H](CO)[C@@H](O)[C@H](O)[C@H]3O)[C@@H](O)[C@H](O)[C@H]2OC(=O)/C=C/c2cc(OC)c(O)c(OC)c2)cc(OC)c1O	-0.424%
O=C(CCCN1C(=O)c2ccccc2C1=O)Nc1cccc2c1CCCC2	1.14%
CCC1(C)C(=O)C=C2C(=COC(C)=C2C)C1O (stereo not drawn)	0.686%
CCCOc1ccc(C(=O)C2C(=O)C(=O)N(c3nc(C)c(C(=O)OC)s3)C2c2ccco2)cc1 (stereo not drawn)	1.4%
Cc1ccc(S(=O)(=O)Nc2cccc3c2O[C@@H](CN(C)CC2CCCCC2)[C@H](C)CN([C@@H](C)CO)C3=O)cc1	3.09%
C[C@H]1CN([C@@H](C)CO)C(=O)Cc2cc(NC(=O)Nc3ccc(F)cc3)ccc2O[C@@H]1CN(C)C(=O)NC1CCCCC1	0.349%
COc1ccc(S(=O)(=O)NCc2ccccn2)cc1I	1.57%
C[C@H](CO)N1C[C@H](C)[C@@H](CN(C)Cc2ccccc2)Oc2ccc(NC(=O)CCCN(C)C)cc2C1=O	1.04%
Cc1noc(C)c1NC(=O)Nc1ccc2c(c1)C(=O)N([C@H](C)CO)C[C@H](C)[C@@H](CN(C)C(=O)Nc1ccccc1)O2	1.04%
C[C@H](CO)N1C[C@H](C)[C@H](CN(C)Cc2ccc3c(c2)OCO3)Oc2c(cccc2N(C)C)C1=O	0.478%
C[C@H]1CN([C@@H](C)CO)C(=O)c2cccc(NC(=O)CCCCCC(=O)Nc3ccccc3N)c2O[C@@H]1CN(C)CC1CCCCC1	0.769%
CS(=O)(=O)N(CC(=O)NC1CC1)c1ccc(Cl)c(C(F)(F)F)c1	-0.255%
CCOC(=O)c1cnn2c(C(F)(F)F)cc(C)nc12	0.193%
COC(=O)c1ccccc1NC(=O)C(C)Oc1ccccc1F (stereo not drawn)	2.99%
